Compounds without any hit were thinned out: in the full panel of roughly 83,000, 20% have a hit.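 Interpretation: 100, growth as untreated; towards 0, rising growth inhibition; 0, no net growth; 0 to -100, cell death. Compounds scoring below 10 were considered active.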 Values without a mark were called inactive. Activity calls are given as the source filed them.
Columns and labels:
Test in all cases: NCI-60 one-dose screen, 48 h (100 = growth as untreated, 0 = no growth, -100 = all killed)
HCT-15 colon = conditions: 10 µM unless noted
HT29 colon = conditions: 10 µM unless noted
SNB-75 CNS = conditions: 10 µM unless noted
SNB-19 CNS = conditions: 10 µM unless noted
U251 CNS = conditions: 10 µM unless noted
PC-3 prostate = conditions: 10 µM unless noted
UACC-62 melanoma = conditions: 10 µM unless noted
LOX IMVI melanoma = conditions: 10 µM unless noted
SK-MEL-28 melanoma = conditions: 10 µM unless noted
SK-MEL-2 melanoma = conditions: 10 µM unless noted
EKVX NSCLC = conditions: 10 µM unless noted
SN12C renal = conditions: 10 µM unless noted
UO-31 renal = conditions: 10 µM unless noted
TK-10 renal = conditions: 10 µM unless noted
ACHN renal = conditions: 10 µM unless noted
CAKI-1 renal = conditions: 10 µM unless noted
A498 renal = conditions: 10 µM
HL-60(TB) leukemia = conditions: 10 µM unless noted
CCRF-CEM leukemia = conditions: 10 µM unless noted
SK-MEL-5 melanoma = conditions: 10 µM unless noted

Row | SMILES | growth (HCT-15 colon) | growth (HT29 colon) | growth (SNB-75 CNS) | growth (SNB-19 CNS) | growth (U251 CNS) | growth (PC-3 prostate) | growth (UACC-62 melanoma) | growth (LOX IMVI melanoma) | growth (SK-MEL-28 melanoma) | growth (SK-MEL-2 melanoma) | growth (EKVX NSCLC) | growth (SN12C renal) | growth (UO-31 renal) | growth (TK-10 renal) | growth (ACHN renal) | growth (CAKI-1 renal) | growth (A498 renal) | growth (HL-60(TB) leukemia) | growth (CCRF-CEM leukemia) | growth (SK-MEL-5 melanoma) [%]
1 | O=C(CC1(O)C(=O)Nc2ccc(Cl)cc21)c1ccc(C(=O)NCC2CCC3(CC2)OOC2(CCCCC2)OO3)cc1 (stereo not given) | 49.1% | 15.1% | -3.77% (active) | 30.3% | -54.2% (active) | -34.2% (active) | 50.7% | 32.3% | 69.2% | 12.7% | -64.2% (active) | 28.2% | -81.1% (active) | -52.7% (active) | -87.3% (active) | -85.9% (active) | 26.9% | -62% (active) | -41.3% (active) | –
2 | O=C(CC1(O)C(=O)N(Cc2ccccc2)c2ccc(Cl)cc21)c1ccc(C(=O)NCC2CCC3(CC2)OOC2(CCCCC2)OO3)cc1 (stereo not given) | -14.1% (active) | -69.7% (active) | -61.7% (active) | 30.9% | -81.8% (active) | -54.3% (active) | 53% | -78.5% (active) | 58.5% | 2.93% (active) | -71.1% (active) | -58.1% (active) | -74.2% (active) | -91.5% (active) | -83.9% (active) | -94.3% (active) | -91% (active) | -62.7% (active) | -42.7% (active) | –
3 | CC(=O)[O][Hg][c]1c(N)c(C)cc(C)c1F | -14.2% (active) | 10% (active) | 32% | 112% | – | 51.9% | – | -70.1% (active) | -39.1% (active) | 11.6% | – | 5.86% (active) | 35.1% | 97.4% | 62.9% | 45.8% | 101% | -12.7% (active) | -6.01% (active) | 41
4 | COC(=O)[C@@H](NC(=O)c1cn(CCC2CCCCC2)c2ccccc12)C(C)(C)C | 59.9% | 69% | 71.2% | 97.5% | 72.6% | 49.7% | 38.1% | 54.2% | 85.8% | 78.1% | 58.6% | 65.7% | 39.2% | 77.8% | 59.5% | – | – | 60% | 72% | –
5 | N#CC1C(C#N)C2CCC1C1C2N1c1ccccc1 (stereo not given) | 97.9% | 114% | 87.1% | 104% | 111% | – | 105% | 103% | 106% | 106% | 97.5% | 99.5% | 72.3% | 106% | – | 98.9% | – | 91.7% | 82.9% | 104
6 | CC1(C)N=C(N)N=C(N)N1c1ccc(CCC(=O)Nc2ccc(S(=O)(=O)F)cc2)c(Cl)c1 | 48% | 15.5% | 59.4% | 42% | 35% | – | 16.9% | 15.3% | 50.4% | 48.5% | 55.1% | 28.9% | 93.1% | 42.4% | 47.9% | – | 34.8% | 18.3% | 44.9% | 22.2
7 | CCC1CC(O)c2c(O)c3c(c(O)c2C1O)C(=O)c1cccc(O)c1C3=O (stereo not given) (tested in a mixture with another compound) | -20.2% (active) | -24.6% (active) | -93.5% (active) | -16.4% (active) | -12.2% (active) | -33.4% (active) | -71.7% (active) | -28.1% (active) | – | -63% (active) | -4.25% (active) | 0.851% (active) | -32.9% (active) | -13.7% (active) | -18.1% (active) | 0.243% (active) | – | -45.5% (active) | -21.5% (active) | –
8 | COC(=O)[C@]12CCC(C)(C)C[C@H]1[C@H]1C(=O)C[C@@H]3[C@@]4(C)C[C@@]5(CC(C)(C)[C@@H]4CC[C@@]3(C)[C@]1(C)CC2)OO[C@@](C)(C(F)(F)F)O5 | 95.3% | 102% | 74.9% | 91.7% | – | 86.7% | 84.3% | 95.7% | 107% | 92.3% | 93.6% | 92.4% | 87.8% | 95.7% | 93.6% | 68.7% | 78.2% | 101% | 94.8% | 99.5
9 | O=C(CC1(O)C(=O)N(Cc2ccccc2)c2ccccc21)c1ccc(C(=O)NCC2CCC3(CC2)OOC2(CCCCC2)OO3)cc1 (stereo not given) | 0.81% (active) | -51.6% (active) | -75.6% (active) | 20.3% | -77.2% (active) | -61% (active) | 0.976% (active) | – | 63.1% | 6.18% (active) | -63.3% (active) | -60.9% (active) | -81.2% (active) | -93.2% (active) | -87.7% (active) | -90.4% (active) | -88.7% (active) | -67.4% (active) | -41.2% (active) | –
10 | CCn1c2ccccc2c2cc(C(=O)c3ccc(C)c4ccccc34)ccc21 | 15.7% | -7.41% (active) | 51% | 20.7% | 10.3% | 18.7% | 1.49% (active) | 1.21% (active) | 17.9% | 24% | 32% | 22.7% | 30.5% | 38% | 23.9% | 28.8% | 7.13% (active) | 8.9% (active) | 18.2% | –
11 | O=C(NCCN1CC1)C(=O)NCCN1CC1 | 95.2% | 68.9% | 76% | 101% | – | 93.2% | – | 80.2% | 102% | 97.1% | – | 87.3% | 96.4% | 83.6% | 67.9% | 20.9% | 105% | 63.1% | 56.8% | 94.6
12 | Cc1ccc(C(=O)NCCCOc2ccc(N)cc2Cl)cc1S(=O)(=O)F | 89.4% | 101% | 75.1% | 95.1% | – | 105% | 100% | 85.5% | 104% | 78.7% | – | 105% | 70.7% | 97.1% | 105% | 92.5% | 82.4% | 98.8% | 88.7% | 97.2
